This is an account of results in the supplement of paper PMC12669032.

Structures are written as SMILES. “And” between values parts separate entries of the source, which are not always exact repeats. Equal entries are not always repeated. Unmarked numbers belong to inactive results.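 Rule for the calls: active = AUC reduced over 20% with Padj below 0.05 in at least 2 of 3 replicates; inactive = otherwise.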

The first assay deals with Escherichia coli IAI1. Description: growth AUC relative to DMSO control (median of replicates) (fraction); higher = more growth (less inhibition), active = hit call of the paper. The conditions noted are these: 20 µM; 24 h. The essentials:
(§1)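 Gut bacterial monocultures in mGAM were treated with 20 µM compound (1% DMSO) and grown anaerobically at 37 °C in round-bottom 96-well plates from OD600 0.05. OD600 was read hourly for 24 h, with the minimum OD set to 0. Area under the growth curve was normalised to the plate median of solvent-only wells, or to row and column medians on the industrial chemical plate. Each value is the median of three biological replicates, each grown on a separate day.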
`Nc1cc(Cl)cc(C(=O)O)c1Cl`: the “growth AUC” value is 1.04.
Turning to `CCOP(=S)(OCC)Oc1cnccn1`, the “growth AUC” value is 0.963.
On the same count and under the same terms, under `O=C(O)C(F)(F)C(F)(F)C(F)(F)C(F)(F)C(F)(F)C(F)(F)C(F)(F)C(F)(F)F` stands 1.01; under `CCOP(=S)(OCC)SCSCC`, 0.956; under `CCOCn1c(-c2ccc(Cl)cc2)c(C#N)c(Br)c1C(F)(F)F`, 0.99.
On the same count and under the same terms, under `CCS(=O)(=O)c1cccnc1S(=O)(=O)NC(=O)Nc1nc(OC)cc(OC)n1` stands 0.999; under `CCNc1nc(NC(C)C)nc(SC)n1`, 0.989; under `CN1COCN(Cc2cnc(Cl)s2)/C1=N/[N+](=O)[O-]`, 0.97.
Turning to `COP(=S)(NC(C)C)Oc1ccccc1C(=O)OC(C)C` (stereo not drawn), the “growth AUC” value is 0.988.
On the same count and under the same terms, under `COC(=O)C(C)(Cl)Cl` stands 1.02; under `CCCCOCN(C(=O)CCl)c1c(CC)cccc1CC`, 1.04; under `CC1(C)C(C=C(Cl)Cl)C1C(=O)OC(C#N)c1ccc(F)c(Oc2ccccc2)c1` (mixture of isomers), 0.991.
Still for that read-out and setting: with `CCOC(=O)CC(SP(=O)(OC)OC)C(=O)OCC` (stereo not drawn) the figure was 0.976.
For `CCNc1nc(Cl)nc(NC(C)C)n1`, the “growth AUC” value was 0.992.
Still for that read-out and setting: under `Cc1cccc(C)c1N` stands 0.985; under `CN(C)C(=O)Nc1ccc(Cl)cc1`, 0.97; under `CCCCNC(=O)n1c(NC(=O)OC)nc2ccccc21`, 0.977.
For the compound `N#Cc1cc(I)c(O)c(I)c1`, the “growth AUC” value was 0.764 (active).
Turning to `CCOP(=S)(OCC)Oc1cc(Cl)c(Br)cc1Cl`, the “growth AUC” value was 0.992.
As for `Cc1cnc(C2=NC(C)(C(C)C)C(=O)N2)c(C(=O)O)c1` (stereo not drawn), the “growth AUC” value was 1.01.
As for `CC1(C)CCC(Cc2ccc(Cl)cc2)C1(O)Cn1cncn1` (stereo not drawn), the “growth AUC” value is 0.98.
Consider `CCCN(CCC)c1c([N+](=O)[O-])cc(S(C)(=O)=O)cc1[N+](=O)[O-]`, for which the “growth AUC” value was 0.962.
`Cc1occc1C(=O)Nc1ccccc1`: the “growth AUC” value was 0.953.
`CCCOCC(=Nc1ccc(Cl)cc1C(F)(F)F)n1ccnc1`: the “growth AUC” value was 0.995.
In the case of `Nc1cc(Cl)cc(Cl)c1`, the “growth AUC” value was 1.06.
Still for that read-out and setting: under `O=C(O)COc1cc(Cl)c(Cl)cc1Cl` stands 1.04; under `Cc1cc(Cl)ccc1N=CN(C)C`, 0.963; under `CNC(=O)Oc1cc(C)cc(C(C)C)c1`, 0.957.
For the compound `CCOc1cc(Oc2ccc(C(F)(F)F)cc2Cl)ccc1[N+](=O)[O-]`, the “growth AUC” value was 0.979.
On to `O=[N+]([O-])c1c(Cl)c(Cl)c(Cl)c(Cl)c1Cl`, for which the “growth AUC” value is 1.01.
Turning to `CC(Cc1ccc(C(C)(C)C)cc1)CN1CCCCC1` (stereo not drawn), the “growth AUC” value is 0.932.
Take `CNC(=O)c1cc(C#N)cc(C)c1NC(=O)c1cc(Br)nn1-c1ncccc1Cl`: the “growth AUC” value is 1.02.
For the compound `O=P(Oc1ccccc1)(Oc1ccccc1)Oc1ccccc1`, the “growth AUC” value is 0.993.
On the same count and under the same terms, under `CC(=NC#N)N(C)Cc1ccc(Cl)nc1` stands 0.982 and 1.08; under `CO/N=C(/C1=NOCCO1)c1ccccc1Oc1ncnc(Oc2ccccc2Cl)c1F`, 1.03.
`Cc1ccn2nc(S(=O)(=O)Nc3c(F)cccc3F)nc2n1`: the “growth AUC” value was 0.965.
As to `N#Cc1c(Cl)c(Cl)c(Cl)c(C#N)c1Cl`, the “growth AUC” value is 0.96.
Consider `C=CCC1=C(C)C(OC(=O)[C@@H]2[C@@H](C=C(C)C)C2(C)C)CC1=O` (stereo partly drawn), for which the “growth AUC” value was 0.988.
On the same count and under the same terms, with `O=C(O)CNCP(=O)(O)O` the figure was 1.

The test system of another assay is Eubacterium rectale. Described as above. The conditions noted are these: 20 µM; 24 h. The essentials: as §1
For `Nc1cc(Cl)cc(C(=O)O)c1Cl`, the “growth AUC” value was 1.01.
In the case of `CCOP(=S)(OCC)Oc1cnccn1`, the “growth AUC” value is 0.813.
Same read-out and setting: under `O=C(O)C(F)(F)C(F)(F)C(F)(F)C(F)(F)C(F)(F)C(F)(F)C(F)(F)C(F)(F)F` stands 0.99.
Same read-out and setting: with `CCOP(=S)(OCC)SCSCC` the figure was 1.17; with `CCOCn1c(-c2ccc(Cl)cc2)c(C#N)c(Br)c1C(F)(F)F`, 1.03.
As to `CCS(=O)(=O)c1cccnc1S(=O)(=O)NC(=O)Nc1nc(OC)cc(OC)n1`, the “growth AUC” value was 0.943.
Still for that read-out and setting: with `CCNc1nc(NC(C)C)nc(SC)n1` the figure was 1; with `CN1COCN(Cc2cnc(Cl)s2)/C1=N/[N+](=O)[O-]`, 0.953; with `COP(=S)(NC(C)C)Oc1ccccc1C(=O)OC(C)C` (stereo not drawn), 0.92.
Turning to `COC(=O)C(C)(Cl)Cl`, the “growth AUC” value was 0.934.
For the compound `CCCCOCN(C(=O)CCl)c1c(CC)cccc1CC`, the “growth AUC” value is 1.03.
The same measure, in the same setting: under `CC1(C)C(C=C(Cl)Cl)C1C(=O)OC(C#N)c1ccc(F)c(Oc2ccccc2)c1` (mixture of isomers) stands 1.06; under `CCOC(=O)CC(SP(=O)(OC)OC)C(=O)OCC` (stereo not drawn), 1.09; under `CCNc1nc(Cl)nc(NC(C)C)n1`, 1.06.
The same measure, in the same setting: with `Cc1cccc(C)c1N` the figure was 0.997; with `CN(C)C(=O)Nc1ccc(Cl)cc1`, 0.996; with `CCCCNC(=O)n1c(NC(=O)OC)nc2ccccc21`, 0.917.
The same measure, in the same setting: under `N#Cc1cc(I)c(O)c(I)c1` stands 0.954.
As for `CCOP(=S)(OCC)Oc1cc(Cl)c(Br)cc1Cl`, the “growth AUC” value was 1.05.
The same measure, in the same setting: with `Cc1cnc(C2=NC(C)(C(C)C)C(=O)N2)c(C(=O)O)c1` (stereo not drawn) the figure was 0.985; with `CC1(C)CCC(Cc2ccc(Cl)cc2)C1(O)Cn1cncn1` (stereo not drawn), 0.8; with `CCCN(CCC)c1c([N+](=O)[O-])cc(S(C)(=O)=O)cc1[N+](=O)[O-]`, 0.974.
`Cc1occc1C(=O)Nc1ccccc1`: the “growth AUC” value was 1.16.
The same measure, in the same setting: with `CCCOCC(=Nc1ccc(Cl)cc1C(F)(F)F)n1ccnc1` the figure was 0.382 (active).
For `Nc1cc(Cl)cc(Cl)c1`, the “growth AUC” value was 1.04.
For `O=C(O)COc1cc(Cl)c(Cl)cc1Cl`, the “growth AUC” value was 0.93.
On to `Cc1cc(Cl)ccc1N=CN(C)C`, for which the “growth AUC” value was 1.16.
As for `CNC(=O)Oc1cc(C)cc(C(C)C)c1`, the “growth AUC” value was 1.04.
The same measure, in the same setting: with `CCOc1cc(Oc2ccc(C(F)(F)F)cc2Cl)ccc1[N+](=O)[O-]` the figure was 0.989.
The same measure, in the same setting: under `O=[N+]([O-])c1c(Cl)c(Cl)c(Cl)c(Cl)c1Cl` stands 0.909.
In the case of `CC(Cc1ccc(C(C)(C)C)cc1)CN1CCCCC1` (stereo not drawn), the “growth AUC” value was 1.03.
Consider `CNC(=O)c1cc(C#N)cc(C)c1NC(=O)c1cc(Br)nn1-c1ncccc1Cl`, for which the “growth AUC” value was 0.972.
Consider `O=P(Oc1ccccc1)(Oc1ccccc1)Oc1ccccc1`, for which the “growth AUC” value was 0.977.
`CC(=NC#N)N(C)Cc1ccc(Cl)nc1`: the “growth AUC” value was 0.908 and 0.994.
Still for that read-out and setting: with `CO/N=C(/C1=NOCCO1)c1ccccc1Oc1ncnc(Oc2ccccc2Cl)c1F` the figure was 0.963; with `Cc1ccn2nc(S(=O)(=O)Nc3c(F)cccc3F)nc2n1`, 1.1.
On the same count and under the same terms, under `N#Cc1c(Cl)c(Cl)c(Cl)c(C#N)c1Cl` stands 0.714; under `C=CCC1=C(C)C(OC(=O)[C@@H]2[C@@H](C=C(C)C)C2(C)C)CC1=O` (stereo partly drawn), 0.919; under `O=C(O)CNCP(=O)(O)O`, 1.01.
